Compound activity: PubChem, National Center for Advancing Translational Sciences (NCATS)
Sampled rows, rich in hits. Any-hit rate of the full collection: about 7.8%.
HCV inh: inhibitors of hepatitis C virus infection | Huh7.5.1 HCVcc-Cre infection, luciferase reporter, 44 h | Potency, µM (series often up to 41.8 µM), inactives show at the top dose activity change, negative = inhibition, actives largely listed as inhibitors | 340,000 tested, 3.4% active | AID 651820; active = well fitted inhibition curve with a large enough effect; inconclusive = small, poorly fitted or top-dose-only effect, or another doubt; inactive = no such curve, though single readings can be large or run the other way; also: potency is read from the fitted curve at half-maximal effect
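Whole-lifecycle infectious HCVcc-Cre system; cells 1,000/well, compound then virus (~0.5 moi) added 4 h after plating, 44 h culture. Luciferase read 15 sec following 15 min substrate incubation, room temp.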
Lassa entry inh: blocks Lassa virus binding to or entry into cells; Lassa virus pseudotype entry inhibition, cell reporter; Potency, µM (titrated, usually from 37.9 µM), without a hit: at the top dose activity change, negative = inhibition, most hits filed as inhibitors; 300,000 tested, 1.2% active; AID 540256; calls by dose curve; tested in HEK293 cells; also: potency is read from the fitted curve at half-maximal effect; nearly all actives have a fitted effect of over 50% in size
HCMV inh: blocks human cytomegalovirus replication | 410,000 tested, 4.5% active | HFF cells, HCMV-luciferase reporter, 72 h; stronger effect = lower value | activity change, negative = inhibition, % at 57.5 µM; in the data active = activity change below about -60%; inconclusive = no clear call, values can overlap the other calls; inactive = above about -39%
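Luciferase read-out from HCMV-luciferase-infected HFFs (MOI 1 PFU/cell) 72 h post infection at 37C; compounds added after 16 h cell attachment; activity normalized between buffer-only basal and Salinomycin (10uM) inhibitor controls.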
Marburg entry inh: Marburg virus entry inhibition. Potency, µM (doses to about 37.8 µM), inactives show top-dose activity change, negative = inhibition, most hits filed as inhibitors. AID 540276. 300,000 tested, 1.8% active. Marburg virus pseudotyped entry inhibition, cell reporter; calls by dose curve; tested in HEK293 cells; also: potency is read from the fitted curve at half-maximal effect
Vaccinia Venus: inhibitors of vaccinia virus (Venus reporter); AID 720580; Vaccinia virus Venus reporter expression, fluorescence; Potency, µM (series often up to 36.5 µM), for inactives: at the top dose activity change, negative = inhibition, usual class: inhibitors; 330,000 tested, 0.46% active; calls by dose curve; tested in A549 cells; also: potency is read from the fitted curve at half-maximal effect; nearly all actives have a fitted effect of over 30% in size
Vaccinia mCherry: inhibitors of vaccinia virus infection (mCherry reporter signal); Vaccinia virus mCherry reporter infection, fluorescence; Potency, µM (highest dose often 36.5 µM), for inactives: at the highest dose activity change, negative = inhibition, most hits filed as inhibitors; 310,000 tested, 0.63% active; calls by dose curve; tested in A549 cells; also: potency is read from the fitted curve at half-maximal effect; nearly all actives have a fitted effect of over 35% in size
* marks the source's active call; other numbers are inactive results; i = inactive; ? = inconclusive; · = no result shown; ! = repeats disagree; [ ] = dose if it differs, or a comment. % is scaled to controls: 0 for no effect and ±100 for the full control effect.

SMILES	HCV inh	Lassa entry inh	HCMV inh	Marburg entry inh	Vaccinia Venus	Vaccinia mCherry
CC(C)c1ccc(Nc2cc3c(cn2)ncn3CC2CC2)cc1	·	·	5.4	·	·	·
COC(=O)C1(C)C2CC(C)C(c3ccccc32)N1C(=O)C(F)(F)F (stereo not given)	·	?	·	-9.1%[14.2 µM]	·	·
Brc1ccc(-c2csc(/N=C/N3CCCC3)n2)cc1	11.2µM*	?	-23.2	8.91µM*	-27.0%	-15.0%
CC(C)C(=O)Nc1cccc(COc2ccc(CN(Cc3ccccc3)C(=O)OC(C)(C)C)cc2)c1	0.501µM*	·	-34.4	·	-25.6%	-6.5%
CCOc1ccc(-c2nnc(SCC(=O)NCCc3ccccc3)nc2-c2ccc(OCC)cc2)cc1	·	?	-9.0	·	-14.5%	-21.7%
COc1cccc(NC(=O)C2=C(C)C(=O)OC23CCN(C(C)=O)CC3)c1	·	1.2%[46.1 µM]	?	·	0.0%	-4.1%
CCOC(=O)c1c(NC(=O)CN(CC)CC)sc2c1CCN(C(=O)OCC)C2	2.82µM*	?	?	?	?	?
c1ccc2c(c1)OCC(CNc1ncnc3sccc13)O2 (stereo not given)	1µM*	-31.0%	-63.3*	?	-21.0%	?
Cc1ccn2c(Nc3ccc4c(c3)OCCO4)c(-c3ccc(N(C)C)cc3)nc2c1	·	5.9%[46.1 µM]	74.3	?	-7.8%	-12.9%
COc1ccc(CNC(=O)c2cc3ccccn3n2)c(OC)c1	·	-2.4%[46.1 µM]	20.9	·	-3.2%	-7.1%
CN1CC[C@]23c4ccccc4N[C@H]1[C@]21CCN(C)[C@H]3Nc2ccccc21	-2.8%	·	-34.7	·	-9.8%	-19.2%
O=C(CSCc1ccc([N+](=O)[O-])cc1)N/N=C/c1cccnc1	-10.0%	8.7%	?	20.2%[46.1 µM]	-0.6%	-7.6%
Cc1cc(CN2CCCC(C(=O)Nc3cccc(-n4cccn4)c3)C2)cc(C)c1O (stereo not given)	12.6µM*	·	-30.9	·	-3.9%[7.34 µM]	-11.3%[7.34 µM]
CCOC(=O)C1=C[C@@H](C(C)(C)C)N(S(=O)(=O)c2ccc([N+](=O)[O-])cc2)[C@H]1c1ccccc1	·	·	-74.6*	·	-5.5%	i
COc1ccccc1NC(=S)NCCC(c1ccccc1)c1ccccc1	10µM*	-0.7%	?	-27.2%	-12.7%	-7.2%
COc1cccc(C(=O)C(=O)NC(C)(C)C)c1	·	·	38.3	·	·	·
CCNc1nc(NCC)nc(-n2nc(C)cc2C)n1	?	-4.1%	?	8.1%	-11.5%	-26.8%
OC1(c2cccnc2)CCN(Cc2ccc3c(c2)CN(Cc2cc(F)cc(F)c2)CCO3)CC1	·	·	·	·	-8.1%	-11.2%
CC(NC(=O)CN(C)Cc1nc2ccccc2c(=O)[nH]1)c1ccccc1 (stereo not given)	-8.0%	-18.9%	11.5	3.4%	4.1%	-6.8%
Cc1cccc(N2CCN(C(=O)c3c(-c4ccccc4)noc3C)CC2)c1C	?	?	-12.1	2.51µM*	-20.9%	?
CC(=O)c1ccc(N2CCN(C(=O)COc3ccc4ccccc4c3)CC2)cc1	·	·	-62.0*	·	-9.9%	-1.8%
COc1ccccc1-c1cc(C(F)(F)F)nc(S(=O)(=O)CCCC(=O)Nc2cc(OC)c(OC)c(OC)c2)n1	·	?	-1.8	?	-15.9%	-2.8%
CCOC(=O)C1OC1C(=O)NC(CC(C)C)C(=O)NCCC(C)C (stereo not given)	·	·	·	·	-4.4%[60.7 µM]	-17.1%[60.7 µM]
O=C(CC1(O)C(=O)Nc2cc(Cl)cc(Cl)c21)c1ccncc1 (stereo not given)	11.2µM*	?	38.8	?	·	·
Cc1[nH]c2ccccc2c1C1N2CC3(C)CN1CC(C)(C2)C3=O (stereo not given)	·	-9.2%[46.1 µM]	1.0	26.3%[46.1 µM]	-2.4%	-2.4%
SMILES	HCV inh	Lassa entry inh	HCMV inh	Marburg entry inh	Vaccinia Venus	Vaccinia mCherry
COc1ccc(-c2c(C#Cc3ccsc3)c3cc(-c4ccc(C(N)=O)cc4)ccc3n2C)cc1	7.08µM*	·	?	·	-13.1%	-4.6%
CC12CCC(=O)C=C1CCC1C2C(O)CC2(C)C(O)CCC12 (stereo not given)	3.2%	-8.8%[46.1 µM]	-17.7	-0.9%[46.1 µM]	-1.4%	-8.6%
CC(=O)OCCNc1nc(-c2ccccc2)nc2ccccc12	10µM*	5.3%	4.8	-12.3%	·	·
O=C(CSC1=Nc2ccccc2C2=NC(Cc3c[nH]c4ccccc34)C(=O)N12)NC1CCCCC1 (stereo not given)	-27.4%	?	29.4	-4.7%	·	·
CC(O)(c1cccnc1)c1nc(/C=C/c2ccccc2)cs1 (stereo not given)	·	·	-82.6*	·	-11.0%	-23.6%
CS(=O)(=O)Cc1cc(Sc2ccccc2)nc(-c2ccncc2)n1	3.16µM*	-14.1%	2.4	?	2.5%	1.2%
CCc1ccc(OCC(=O)Nc2c(C(=O)c3ccccc3)oc3ccccc23)cc1	·	?	12.4	?	-4.1%	-8.0%
COc1cc2c(cc1OC)C(c1ccc(-c3ccc(Cl)cc3Cl)o1)=NCC2	11.2µM*	14.1µM*	?	6.31µM*	-29.4%	?
Cc1ccc(S(=O)(=O)N2CCN(c3nc(-n4ccnn4)nc4ccccc34)CC2)cc1	·	·	·	·	-10.0%	-12.4%
COc1ccc(/C=C/C(=O)c2c(O)ccc3c(C)cc(=O)oc23)cc1	?	·	-77.7*	·	·	·
Cc1cc(C(=O)CSc2nncs2)c(C)n1Cc1ccco1	?	4.47µM*	22.4	6.31µM*	-11.9%	-9.5%
COc1ccc(NS(=O)(=O)c2cc(NC(=O)c3cc(F)c(F)cc3Cl)ccc2N2CCOCC2)cc1	?	·	-24.3	·	·	·
CCc1ccc2occ(CC(=O)Nc3c(C(=O)Nc4ccc(OC)cc4)oc4ccccc34)c2c1	·	-18.6%[46.1 µM]	29.4	-4.5%[46.1 µM]	-21.5%	-20.9%
CC(C)C[C@H]1COc2cc(F)ccc2S(=O)(=O)N1	·	-1.8%[46.1 µM]	·	·	·	·
Cc1ccc(S(=O)(=O)Nc2c(C)nn(C)c2C)cc1C	0.562µM*	-2.4%[46.1 µM]	-37.1	-24.2%	-1.7%	i
CC(C)(C)OC(=O)N1CCC(c2c(C(=O)NCc3ccccc3)cnn2-c2ccc(F)cc2)CC1	·	?	18.1	·	-20.2%	-8.2%
CCOc1ccccc1CNC(=O)c1cc2c(=O)n(Cc3cccnc3)ccc2nc1C	·	-4.4%[46.1 µM]	-24.2	·	-11.4%	-6.8%
COc1ccc(C(CNC(=O)Cc2ccccc2Cl)N2CCCCC2)cc1 (stereo not given)	10.1%	-11.3%[46.1 µM]	-36.7	3.98µM*	-19.2%	-9.9%
